Screening data: PubChem BioAssay, National Center for Advancing Translational Sciences (NCATS)
Only some compounds are listed: those with a hit (about 6.2% of all), similar ones and a draw of the others.
VP16 counter = inhibits Gal4-VP16 luciferase reporter, ROR gamma counter-screen; Drosophila S2 Gal4-VP16 UAS-luciferase, luminescence, 20 h; Potency, µM (doses to about 53.6 µM), for inactives: at the highest dose activity, negative = inhibition, most hits filed as inhibitors; hit rate 3.5% among 310,000; AID 2546;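 further: Gal4-VP16 expression switched on by copper sulfate through the metallothionein promoter; nearly all actives have a fitted effect of over 50% in size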
Luc counter = blocks Kinase-Glo luciferase, a counter-screen artifact; Kinase-Glo luciferase, ATP luminescence, 8 min; AID 1379; Q27757; Potency, µM (series often up to 38.3 µM), without a hit: at the highest dose activity change, negative = inhibition, actives largely listed as inhibitors; hit rate 0.28% among 200,000; further: nearly all actives have a fitted effect of over 60% in size
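Compounds were added to a substrate mix at pH 7.2 (50 mM imidazole, 10 uM ATP, within the enzyme's linear range), followed by Kinase-Glo detection reagent; luminescence was measured after 8 minutes at ambient temperature.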
RORg inh = ROR gamma (mouse) transcription inhibition | AID 2551 | P51450 | Drosophila S2 Gal4-RORgamma UAS-luciferase reporter, 20 h | Potency, µM (series often up to 53.6 µM), without a hit: at the highest dose activity change, negative = inhibition, actives largely listed as inhibitors | hit rate 5.4% among 310,000; further: nearly all actives have a fitted effect of over 60% in size
Target sequence (P51450 whole entry, looked up, the tested form may be a part): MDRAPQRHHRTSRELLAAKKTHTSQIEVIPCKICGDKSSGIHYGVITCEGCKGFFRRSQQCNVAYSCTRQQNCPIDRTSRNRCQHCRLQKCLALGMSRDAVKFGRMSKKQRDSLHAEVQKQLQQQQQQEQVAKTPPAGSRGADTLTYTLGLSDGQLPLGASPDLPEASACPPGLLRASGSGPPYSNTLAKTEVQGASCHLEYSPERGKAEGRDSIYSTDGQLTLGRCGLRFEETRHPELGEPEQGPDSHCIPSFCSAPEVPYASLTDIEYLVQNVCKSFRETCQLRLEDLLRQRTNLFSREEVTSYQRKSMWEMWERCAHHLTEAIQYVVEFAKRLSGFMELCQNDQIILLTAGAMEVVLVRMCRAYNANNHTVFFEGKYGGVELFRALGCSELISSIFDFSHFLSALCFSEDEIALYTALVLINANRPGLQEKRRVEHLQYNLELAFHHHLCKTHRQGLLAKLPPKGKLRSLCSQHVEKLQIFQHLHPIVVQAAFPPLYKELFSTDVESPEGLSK
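ROR gamma transcriptional activity was tracked as Gal4-UAS luciferase output in stably transfected Drosophila Schneider cells, with compound added 1 hr before 700 uM copper sulfate induction and a 20 hr ambient-temperature incubation.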
* hit, by the source's call; ? = inconclusive; nt = no result shown; [ ] = remark or other dose. The call rests on the fitted dose curve; in most records, active means well fitted curve in the direction sought with a large enough effect; inconclusive means small, poorly fitted or top-dose-only effect, or another doubt; inactive means no such curve, though single readings can be large; an effect the other way counts as inactive or inconclusive. On the % scale 0 is the no-effect control and ±100 the full control effect; potency means the concentration at half of the fitted maximal effect.

SMILES	VP16 counter	Luc counter	RORg inh
Cc1c(Cl)cccc1NC(=S)NC1CC1	?	0%	10µM*
Cc1ccc(C(=O)NNC(=O)c2ccc(NC(=O)C(C)(C)C)cc2)cc1	22%	nt	6%
CC(C)(C)OC(=O)N/N=C/c1c[nH]c2ccccc12	-8%	-11%	14%
O=C(N/N=C/c1c(Cl)cccc1Cl)c1ccccc1F	-1%	-4%	-12%
Clc1ccccc1-c1nc(Nc2ccncc2)c2ccccc2n1	-10%	nt	11µM*
Cc1ccc(CN2CCC(Oc3cccc(C(=O)NCc4cccnc4)c3)CC2)o1	-11%	nt	-26%
CC1CCN(C(=O)c2[nH]cnc2C(=O)N[C@@H](Cc2ccccc2)C(=O)OC(C)(C)C)CC1	20µM*	nt	?
NC(=O)c1c(NC(=O)c2ccncc2)sc2c1CCCCCC2	6%	nt	?
Cn1ccnc1SCC(=O)n1c2c(c3ccccc31)CCCC2	-30%	1%	14µM*
CCn1nc2cc(C(=O)NCC34CC5CC(CC(C5)C3)C4)ccc2c1OC	?	6%	7.1µM*
Cc1ccc(S(=O)(=O)Nc2cccnc2)cc1	-2%	0%	17%
Cc1cccc(CN2CCN(C(=S)Nc3ccccc3)CC2)c1	?	2%	4µM*
O=C(Nc1ncccn1)c1cc([N+](=O)[O-])cc([N+](=O)[O-])c1	-7%	-1%	-18%
C/C(=C/C=N/Nc1nc(N2CCCCC2)nc(N2CCCCC2)n1)c1ccccc1	4%	1%	-29%
Cc1cc(C)nc(N/N=C/c2cccc([N+](=O)[O-])c2)n1	4%	nt	4%
CC(=O)c1sc(NC(=O)CCN2C(=O)c3ccccc3C2=O)nc1C	0%	nt	29%
CC(=O)N(C)c1ccc(OCC(O)Cn2c(C)nc3ccccc32)cc1 (stereo not given)	16µM*	2%	-34%
c1ccc(-c2cccc(N3CC[C@@]4(CCCNC4)C3)c2)cc1	0%	-3%	-23%
CCCCc1nc2c(c3c1C[C@H](C)OC3)CN(S(=O)(=O)c1ccc(Cl)c3nonc13)CC2	nt	-7%[7.66 µM]	nt
CC1CCc2nn(CC(=O)Nc3ccc(F)cc3F)cc2C1 (stereo not given)	2%	3%	15%
CCc1ccc(-c2nc(SCC(=O)N3CCOCC3)n[nH]2)cc1	-7%	nt	22%
CCn1ccc(C(=O)NC2=C(C#N)CCC2)n1	-9%	-3%	7%
CC(NC(=S)NCc1ccc(F)cc1)C12CC3CC(CC(C3)C1)C2 (stereo not given)	5µM*	-2%	1.8µM*
Cc1ccc(-c2cc(-c3n[nH]c(=S)o3)c3ccccc3n2)cc1	4.5µM*	2%	7.1µM*
CC(=O)Oc1ccc(/C=C/c2nc3ccccc3c(=O)o2)cc1	?	nt	-43%
SMILES	VP16 counter	Luc counter	RORg inh
Cc1ccc(/C=N/NC(=O)c2ccc(-c3ccccc3)cc2)o1	?	nt	13µM*
O=C(CC(Nc1ccc(Cl)cc1Cl)C(=O)O)c1ccccc1 (stereo not given)	?	nt	13µM*
CCCN1C(=O)/C(=C/c2ccc(N3CCOCC3)cc2)NC1=S	7.9µM*	-2%	4µM*
COc1cc2c(cc1O)-c1ccccc1CN(C)C2	-3%	-1%	-7%
C[C@@]12C(=O)OC(=O)[C@]1(C)[C@H]1CC[C@@H]2O1	5µM*	-3%[17.1 µM]	-13%[2.98 µM]
O=[N+]([O-])c1cccc(S(=O)(=O)N2CCN(c3ccccn3)CC2)c1	3%	nt	10%
COc1ccccc1NC(=O)c1ccc(S(=O)(=O)N2CCOCC2)cc1	2%	-2%	9%
CC1CC2C3CCC4=CC(=O)C=C[C@@]4(C)[C@]3(F)C(O)C[C@]2(C)[C@]1(O)C(=O)CO (stereo not given in full)	5%	0%	-12%
CC(C)C[C@H](NC(=O)c1nc[nH]c1C(=O)N[C@@H](CCCCNC(=O)OC(C)(C)C)C(=O)OC(C)(C)C)C(=O)OCc1ccccc1	?	nt	7.1µM*
Cc1nc(SCC(=O)N2CCOCC2)c2c(C)c(C)sc2n1	5%	nt	-1%
O=C(CSc1n[nH]c(=O)[nH]c1=O)N/N=C/c1ccccc1O	12%	1%	-27%
Cc1ccc(S(=O)(=O)NCCC(=O)Nc2ccc(C)cc2C(=O)c2ccccc2)cc1	-8%	0%	32%
Cc1cc(C(=O)Cn2nnc(-c3ccc(Cl)cc3)n2)c(C)n1CC1CCCO1 (stereo not given)	32µM*	7%	-2%
CC(C)(C)C(=O)NC(NC(=S)Nc1sc2c(c1C#N)CCCC2)C(Cl)(Cl)Cl (stereo not given)	?	-2%	10µM*
CCOc1ccc(C(=O)N2CCN(c3ccccn3)CC2)cc1OCC	9%	nt	14%
Nc1nonc1C(=O)N/N=C/c1cc(Br)ccc1O	0%	-3%	-2%
CCCCOC(=O)c1ccc(NC(=O)c2c(OC)cccc2OC)cc1	-21%	2%	?
COc1ccc(NC(=S)NN2C(C)CCCC2C)cc1 (stereo not given)	7.1µM*	nt	7.9µM*
COc1ccc(-c2cc(C(=O)N(C)CCc3ccc(OC)c(OC)c3)c3ccccc3n2)cc1	-9%	nt	5µM*
O=C(NC1CC2CCCC(C1)N2C(=O)Nc1ccc(F)cc1)c1ccccc1 (stereo not given)	-13%	nt	10%
CN(C)CCNC(=O)NC(=O)c1ccc(Cl)cc1	-9%	-7%	22%
CCCc1ccc(OCc2ccc(C(=O)N/N=C/c3cccnc3)o2)cc1	-8%	nt	?
CCOC(=O)c1c(C)n(-c2ccc(C)cc2)c2c(C(C(C)=O)C(=O)O)c(Br)c(O)c(O)c12 (stereo not given)	-8%	-4%	-2%
COc1ccc(N2C(=O)CC(C#N)=C2N)cc1	3%	5%	?
CC(C)(C)n1nnnc1C(c1cccnc1)N1CCN(c2cccc(C(F)(F)F)c2)CC1 (stereo not given)	-6%	2%	26%
SMILES	VP16 counter	Luc counter	RORg inh
S=C(NNc1ccc2ccccc2c1)NC1CCCCC1	2.8µM*	4%	2.8µM*
CCc1ccc(NC(=O)Cn2nnc(C(=O)NCc3ccco3)c2N)cc1	-9%	nt	11%
CCCCc1nc2c(c3c1C[C@H](C)OC3)CN(C(=O)C1CC1)CC2	nt	-6%[7.66 µM]	nt
COCOc1c2c(c(OCOC)c3c(OCOC)cccc13)/C(=N/N[S+](=O)([O-])c1ccc(C)cc1)C1=C2CCCC1	1%	1%	-13%
CCOC(=O)C1C(c2cc(OC)c(OC)c(OC)c2)NC(=S)NC1(O)C(F)(F)F (stereo not given)	3%	4%	1%
COc1ccc(NC(=O)CSCc2ccc(C)cc2)cc1	9%	0%	36%
COc1cc(-c2c(C(C)=O)c(C)nc3c2C(=O)c2ccccc2-3)cc(OC)c1OC	3%	nt	6%
O=C(N/N=C/c1ccnc2ccccc12)c1ccccc1O	-12%	nt	-41%
CC(C)c1ccccc1NS(=O)(=O)c1cccs1	9%	nt	-41%
